In PubChem BioAssay (EPA / NIEHS):
Results filed as inconclusive are left out. The source made the active and inactive calls. Rule for the calls, unless noted: active = hit-call score of the fitted dose curve at least 0.9, where 1 is the maximum; inactive = score below 0.9.

Key:
[1] = ACEA_ER_80hr: ACEA Biosciences xCELLigence Real-Time Cell Analysis on Estrogen Receptor Agonism for Proliferation (AID 2282667; active = hit-call score of the fitted dose curve at least 0.9, where 1 is the maximum); settings: T47D proliferation, impedance (xCELLigence), 80 h
In short: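 Cell-growth kinetics were measured by impedance in T47D cells treated continuously with compound (top 100 uM final, 1:4 steps, 8 points). Activity at 80 h was scored as signal gain over the DMSO baseline.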

[2] = ATG_CRE_CIS: Attagene CIS-FACTORIAL HepG2 Assay for human cAMP Responsive Element (CRE) binding protein 3 (AID 2282926); settings: HepG2 CRE cis-reporter, Attagene multiplexed mRNA; actives raise or lower the signal
In short: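 Cells carrying cis-regulated reporter constructs respond through their own endogenous factors. After 24 h treatment, RNA is reverse-transcribed, amplified, labelled and sized by capillary electrophoresis; up- and down-regulation are both scored against vehicle.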

[3] = biological target: CCAAT/enhancer-binding protein beta (Homo sapiens) (UniProt P17676); test: ATG_C_EBP_CIS: Attagene CIS-FACTORIAL HepG2 Assay for human CCAAT/Enhancer Binding Protein (C/EBP) beta (AID 2282927); settings: HepG2 Attagene cis-factorial transcription factor reporter; actives raise or lower the signal
In short: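 HepG2 transiently transfected with multiplexed reporter units under cis-regulatory promoters reporting endogenous C/EBPb activity. After 24 h exposure, reporter mRNA assayed by RT-PCR, fluorescent labelling, HpaI digestion and capillary electrophoresis; bidirectional fitting versus DMSO.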

[4] = ATG_CMV_CIS: Attagene CIS-FACTORIAL HepG2 Assay for human CMV (Internal Marker) (AID 2282928); settings: HepG2 CMV promoter reporter, transcription factor profiling; actives raise or lower the signal;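 note: endpoint acts as a background internal control marker rather than a target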
In short: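 Bidirectional fits against DMSO are applied to reporter mRNA, read by RT-PCR with capillary electrophoresis, from HepG2 cells exposed 24 h. The endpoint serves as an internal CMV background marker within the cis-factorial reporter panel.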

[5] = ATG_DR4_LXR_CIS: Attagene CIS-FACTORIAL HepG2 Assay for human Liver X Receptor (LXR), DR4 submotif (AID 2282929); settings: HepG2 Attagene DR4 cis-reporter, mRNA transcription; actives raise or lower the signal
In short: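 After transient transfection with multiplexed cis-promoter reporter units, HepG2 cells received test chemicals for 24 h. Reporter mRNA induction, detected by fluorescence after RT-PCR and capillary electrophoresis, was scored relative to DMSO.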

[6] = biological target: Aryl hydrocarbon receptor (Homo sapiens) (UniProt P35869); test: ATG_Ahr_CIS: Attagene CIS-FACTORIAL HepG2 Assay for human Aryl Hydrocarbon Receptor (Ahr) (AID 2282930); settings: HepG2 AhR cis-factorial reporter transcription; actives raise or lower the signal
In short: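 HepG2 cells transiently transfected with cis-element-driven multiplexed reporter units; endogenous AhR activity read as reporter mRNA 24 h after dosing, via RT-PCR, 6-FAM labelling, HpaI digestion and capillary electrophoresis. Bidirectional fit relative to DMSO.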

[7] = ATG_AP_1_CIS: Attagene CIS-FACTORIAL HepG2 Assay for human Activator Protein 1 (AP-1) (AID 2282931); settings: HepG2 Attagene cis-factorial AP-1 reporter mRNA; actives raise or lower the signal
In short: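 After 24 h incubation with test chemical, RNA from transfected HepG2 cells was reverse-transcribed, amplified, fluorescently labelled and digested before capillary electrophoresis. Reporters were driven by cis-regulatory promoters; activity fitted bidirectionally versus DMSO.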

[8] = ATG_BRE_CIS: Attagene CIS-FACTORIAL HepG2 Assay for human Bone Morphogenetic Protein (BMP) Response Element (BRE) (AID 2282933); settings: HepG2 BMP response element reporter, Attagene transcription factor profiling; actives raise or lower the signal
In short: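 HepG2 cells transiently transfected with multiplexed cis-element reporter units were dosed with chemical for 24 h. Reporter mRNA was measured by RT-PCR with fluorescent labelling, HpaI digestion and capillary electrophoresis; bidirectional fitting relative to DMSO.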

[9] = biological target: Retinoic acid receptor alpha (Homo sapiens) (UniProt P10276); test: ATG_DR5_RAR_CIS: Attagene CIS-FACTORIAL HepG2 Assay for human Retinoic Acid Receptor Alpha (RARE), DR5 submotif (AID 2282934); settings: HepG2 Attagene cis-factorial RARE DR5 reporter, mRNA; actives raise or lower the signal
In short: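 HepG2 cells transiently transfected with multiplexed reporter units; DR5 cis-element drives reporter through endogenous transcription factors. After 24 h dosing, reporter mRNA quantified by RT-PCR, fluorescent labeling, HpaI digestion and capillary electrophoresis; bidirectional fitting versus DMSO.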

[10] = ATG_E_Box_CIS: Attagene CIS-FACTORIAL HepG2 Assay for human Enhancer Box (E-box) (AID 2282936); settings: HepG2 E-box cis-reporter transcription, actives raise or lower the signal
In short: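 Transiently transfected HepG2, endogenous TF-driven reporters, 24 h dosing. Readout: RT-PCR plus capillary electrophoresis of fluorescent reporter fragments. Gain or loss of signal fitted bidirectionally against DMSO baseline.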

[11] = ATG_M_61_CIS: Attagene CIS-FACTORIAL HepG2 Assay for M61 Transcription Factor (Internal Marker) (AID 2282937); settings: HepG2 Attagene CIS-FACTORIAL M61 internal marker reporter; actives raise or lower the signal
In short: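 Using transiently transfected HepG2 liver cells, reporter transcript levels were assessed 24 h post-dosing by RT-PCR and capillary electrophoresis. Changes in either direction were fitted relative to DMSO controls.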

[12] = ATG_EGR_CIS: Attagene CIS-FACTORIAL HepG2 Assay for human Early Growth Response 1 (EGR1) (AID 2282938); settings: HepG2 Attagene CIS-FACTORIAL EGR reporter mRNA; actives raise or lower the signal
In short: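 Fluorescent capillary-electrophoresis signal of reporter cDNA fragments serves as read-out. HepG2 cells bear transiently transfected cis-promoter reporter units and are exposed 24 h; gain- or loss-of-signal is fitted against DMSO.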

[13] = ATG_M_19_CIS: Attagene CIS-FACTORIAL HepG2 Assay for M19 Transcription Factor (Internal Marker) (AID 2282939); settings: HepG2 Attagene CIS-FACTORIAL M19 internal marker reporter; actives raise or lower the signal
In short: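 HepG2 cells transiently transfected with cis-regulated multiple reporter transcription units were dosed for 24 h; reporter mRNA was quantified by RT-PCR, 6-FAM primer-extension labelling, HpaI digestion and capillary electrophoresis, with bidirectional fitting against DMSO baseline.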

[14] = ATG_ERE_CIS: Attagene CIS-FACTORIAL HepG2 Assay for Estrogen Response Element (ERE) (AID 2282940); settings: HepG2 ERE cis-reporter, Attagene RNA transcript; actives raise or lower the signal
In short: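 HepG2 cells transiently transfected with cis-promoter-driven multiplexed reporter transcription units report endogenous TF activity. After 24 h compound exposure, reporter mRNA is quantified by RT-PCR with capillary electrophoresis fluorescence; bidirectional fitting versus DMSO baseline.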

[15] = ATG_Ets_CIS: Attagene CIS-FACTORIAL HepG2 Assay for human Erythroblast Transformation Specific (ETS) (AID 2282941); settings: HepG2 ETS cis-reporter transcription, actives raise or lower the signal
In short: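 Endogenous transcription factor activity read as reporter mRNA via RT-PCR and capillary electrophoresis, with gain or loss fitted bidirectionally against DMSO. Human HepG2 liver cells, transiently transfected CIS reporter constructs, 24 h exposure.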

[16] = biological target: Hepatocyte nuclear factor 3-beta (Homo sapiens) (UniProt Q9Y261); test: ATG_FoxA2_CIS: Attagene CIS-FACTORIAL HepG2 Assay for human Forkhead box A2 (FOXA2) (AID 2282942); settings: HepG2 cis-reporter transcription factor activity, 24 h; actives raise or lower the signal
In short: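 Fluorescence signal of reporter cDNA fragments, separated by capillary electrophoresis, reflects endogenous transcription factor activity in transfected HepG2 after 24 h. Both increases and decreases fitted against DMSO.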

[17] = ATG_FoxO_CIS: Attagene CIS-FACTORIAL HepG2 Assay for human Forkhead box O (FoxO) (AID 2282943); settings: HepG2 Attagene cis-reporter, FoxO element, mRNA; actives raise or lower the signal
In short: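 HepG2 cells transiently transfected with cis-element-driven reporter units report endogenous FoxO activity. After 24 h chemical exposure, reporter mRNA quantified by RT-PCR, fluorescent labeling, HpaI digestion and capillary electrophoresis; bidirectional fit versus DMSO.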

[18] = ATG_GATA_CIS: Attagene CIS-FACTORIAL HepG2 Assay for human GATA Binding Protein (AID 2282944); settings: HepG2 GATA cis-element reporter, Attagene multiplex mRNA; actives raise or lower the signal
In short: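 HepG2 cells transiently transfected with multiplexed cis-element reporter units reflecting endogenous transcription factor activity; reporter mRNA measured after 24 h dosing by RT-PCR, 6-FAM labeling, HpaI digestion and capillary electrophoresis. Bidirectional fitting versus DMSO baseline.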

[19] = ATG_AP_2_CIS: Attagene CIS-FACTORIAL HepG2 Assay for human Activator Protein 2 (AP-2) (AID 2282932); settings: HepG2 AP-2 cis-reporter, Attagene transcription factor profiling; actives raise or lower the signal
In short: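 Read-out: fluorescent reporter mRNA via RT-PCR and capillary electrophoresis, 24 h post-dose in transiently transfected HepG2. Endogenous factors drive cis-promoter reporters; gain or loss of signal fitted bidirectionally against DMSO.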

[20] = biological target: Transcription factor E2F1 (Homo sapiens) (UniProt Q01094); test: ATG_E2F_CIS: Attagene CIS-FACTORIAL HepG2 Assay for human E2F Transcription Factor 1 (AID 2282935); settings: HepG2 Attagene cis-reporter, E2F reporter RNA transcripts; actives raise or lower the signal
In short: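 Transient MRTU transfection of HepG2; 24 h compound exposure; RNA → oligo(dT) RT → PCR → FAM label → HpaI cut → CE fluorescence. Gain/loss of signal fit against DMSO.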

Measured: AC50

Sequence of Aryl hydrocarbon receptor (Homo sapiens) (P35869 whole entry, looked up): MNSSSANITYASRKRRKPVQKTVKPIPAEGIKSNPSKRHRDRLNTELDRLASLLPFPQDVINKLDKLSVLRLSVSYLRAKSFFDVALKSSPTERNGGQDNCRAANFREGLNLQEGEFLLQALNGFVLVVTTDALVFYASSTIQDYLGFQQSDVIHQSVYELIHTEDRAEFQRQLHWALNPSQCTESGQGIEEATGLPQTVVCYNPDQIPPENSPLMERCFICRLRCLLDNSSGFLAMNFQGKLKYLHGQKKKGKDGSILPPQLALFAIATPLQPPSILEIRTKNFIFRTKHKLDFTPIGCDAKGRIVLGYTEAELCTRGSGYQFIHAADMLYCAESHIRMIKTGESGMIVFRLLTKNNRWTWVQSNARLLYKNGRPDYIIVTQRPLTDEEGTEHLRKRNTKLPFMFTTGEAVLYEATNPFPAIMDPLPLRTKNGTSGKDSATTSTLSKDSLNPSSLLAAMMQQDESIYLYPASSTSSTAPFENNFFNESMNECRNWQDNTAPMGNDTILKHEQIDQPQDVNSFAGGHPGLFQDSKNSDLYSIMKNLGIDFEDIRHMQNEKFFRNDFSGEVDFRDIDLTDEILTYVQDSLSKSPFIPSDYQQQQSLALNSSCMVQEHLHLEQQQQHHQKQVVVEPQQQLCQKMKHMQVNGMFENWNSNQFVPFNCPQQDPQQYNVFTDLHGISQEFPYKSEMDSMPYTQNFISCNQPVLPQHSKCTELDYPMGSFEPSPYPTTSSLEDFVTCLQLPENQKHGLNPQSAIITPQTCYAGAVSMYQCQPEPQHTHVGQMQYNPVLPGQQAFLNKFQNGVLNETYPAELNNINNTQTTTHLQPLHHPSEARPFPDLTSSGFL
Sequence of CCAAT/enhancer-binding protein beta (Homo sapiens) (P17676 whole entry, looked up): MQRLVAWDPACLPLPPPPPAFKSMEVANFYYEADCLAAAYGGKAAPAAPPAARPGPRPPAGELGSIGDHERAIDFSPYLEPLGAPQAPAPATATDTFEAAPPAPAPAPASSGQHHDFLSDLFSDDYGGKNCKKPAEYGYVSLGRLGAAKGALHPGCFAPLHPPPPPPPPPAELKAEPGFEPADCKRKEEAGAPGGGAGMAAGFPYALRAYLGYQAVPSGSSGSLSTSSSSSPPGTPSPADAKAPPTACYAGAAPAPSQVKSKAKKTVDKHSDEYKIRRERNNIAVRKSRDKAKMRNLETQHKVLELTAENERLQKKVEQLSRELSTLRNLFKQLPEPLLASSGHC
Sequence of Retinoic acid receptor alpha (Homo sapiens) (P10276 whole entry, looked up): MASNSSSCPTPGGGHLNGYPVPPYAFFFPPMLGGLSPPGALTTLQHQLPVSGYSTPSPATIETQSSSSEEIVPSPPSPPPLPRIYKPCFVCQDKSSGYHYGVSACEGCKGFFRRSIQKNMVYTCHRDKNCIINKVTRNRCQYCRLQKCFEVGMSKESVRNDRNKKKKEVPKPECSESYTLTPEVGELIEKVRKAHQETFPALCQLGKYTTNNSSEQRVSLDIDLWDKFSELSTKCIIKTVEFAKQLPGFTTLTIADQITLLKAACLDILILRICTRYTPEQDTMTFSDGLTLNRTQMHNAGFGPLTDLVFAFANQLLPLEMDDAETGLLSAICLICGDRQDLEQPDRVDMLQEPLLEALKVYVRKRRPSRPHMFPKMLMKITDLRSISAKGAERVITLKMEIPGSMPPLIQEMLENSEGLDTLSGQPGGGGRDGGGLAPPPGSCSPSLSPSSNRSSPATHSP
Sequence of Transcription factor E2F1 (Homo sapiens) (Q01094 whole entry, looked up): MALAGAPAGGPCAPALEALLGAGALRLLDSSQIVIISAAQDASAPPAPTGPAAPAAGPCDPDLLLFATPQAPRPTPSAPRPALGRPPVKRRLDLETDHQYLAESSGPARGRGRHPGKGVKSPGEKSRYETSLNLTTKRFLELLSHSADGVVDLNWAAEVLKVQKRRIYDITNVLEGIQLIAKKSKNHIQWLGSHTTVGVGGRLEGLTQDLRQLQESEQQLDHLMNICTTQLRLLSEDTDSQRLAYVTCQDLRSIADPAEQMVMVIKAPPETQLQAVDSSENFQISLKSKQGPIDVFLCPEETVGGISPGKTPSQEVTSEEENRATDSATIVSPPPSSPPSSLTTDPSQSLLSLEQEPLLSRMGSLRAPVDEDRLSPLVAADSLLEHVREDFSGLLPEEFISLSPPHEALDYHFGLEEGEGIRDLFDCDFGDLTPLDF
Sequence of Hepatocyte nuclear factor 3-beta (Homo sapiens) (Q9Y261 whole entry, looked up, the tested form may be a part): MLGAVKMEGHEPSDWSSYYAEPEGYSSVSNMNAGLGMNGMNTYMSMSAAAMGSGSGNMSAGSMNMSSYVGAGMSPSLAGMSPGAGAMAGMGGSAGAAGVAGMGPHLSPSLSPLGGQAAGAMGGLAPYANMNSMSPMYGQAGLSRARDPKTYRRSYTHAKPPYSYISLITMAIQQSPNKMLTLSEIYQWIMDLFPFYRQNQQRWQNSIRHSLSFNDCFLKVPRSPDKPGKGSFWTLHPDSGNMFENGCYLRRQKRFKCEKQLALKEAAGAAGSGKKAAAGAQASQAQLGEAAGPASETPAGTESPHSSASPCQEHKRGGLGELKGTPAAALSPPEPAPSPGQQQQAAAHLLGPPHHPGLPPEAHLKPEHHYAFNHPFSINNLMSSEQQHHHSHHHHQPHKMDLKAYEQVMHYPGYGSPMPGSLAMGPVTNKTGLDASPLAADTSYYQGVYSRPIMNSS

CCNc1nc(NC(C)(C)C)nc(OC)n1
not listed: [19] | [20]
inactive: all other assays above

CC(C)c1cccc(C(C)C)c1N
not listed: [8] | [12] | [16]
inactive: all other assays above

CCOC(=O)C1=NOC(c2ccccc2)(c2ccccc2)C1
not listed: [14] | [19]
inactive: all other assays above

CC=C(C)C=CC=C(C)C
not listed: [8]
inactive: all other assays above

CC(CC=O)CC(C)(C)C (stereo unspecified)
not listed: [19]
inactive: all other assays above

Cc1c(Cl)cccc1Cl
not listed: [13] | [19]
inactive: all other assays above

CCCCC(CC)COS(=O)(=O)O (stereo unspecified)
not listed: [5]
inactive: all other assays above

CC(c1cc(C(C)(C)C)cc(C(C)(C)C)c1O)c1cc(C(C)(C)C)cc(C(C)(C)C)c1O
not listed: [6] | [20]
inactive: all other assays above

Cn1ccnc1
not listed: [6] | [18]
inactive: all other assays above

COC(=O)c1ccc(C(=O)OC)c(C(=O)OC)c1
not listed: [6] | [16]
inactive: all other assays above

O=C(O)CCCC(=O)O
not listed: [6] | [13] | [19]
inactive: all other assays above

CCC(C)C(=O)OCCc1ccccc1 (stereo unspecified)
active: [1] 1680 nM
not listed: [6]
inactive: all other assays above

CCCCC(CC)COC(=O)/C=C/c1ccc(OC)cc1 (stereo unspecified)
not listed: [5] | [20]
inactive: all other assays above

CC1=CCC2CC1C2(C)C (stereo unspecified)
not listed: [6] | [8] | [20]
inactive: all other assays above

CCCCCCO
not listed: [5] | [12]
inactive: all other assays above
